# In PubChem BioAssay (NCATS):
# Inconclusive results are not listed. Calls of active or inactive are those of the source. Unless noted, calls follow the shape of the full dose curve.
# Tests used:
# [1] = target: Catechol O-methyltransferase (Homo sapiens) (UniProt P21964); experiment: Confirmatory Screen for Target Class Profiling of Small Molecule Inhibitors of Methyltransferases (AID 1745852); details: MTase-Glo luminescence, SAH detection, recombinant enzyme; measured here: COMT max response; stronger effect = lower value; as to activity change, negative = inhibition: % is scaled to controls: 0 for no effect and ±100 for the full control effect
# [2] = target: Guanidinoacetate N-methyltransferase (Homo sapiens) (UniProt Q14353); experiment: as above; details: MTase-Glo luminescence, SAH detection, recombinant enzyme; activity change, negative = inhibition: at 57.3 µM (top of the series) unless noted; series mostly up to 57.3 µM
# [3] = target: Nicotinamide N-methyltransferase (Homo sapiens) (UniProt P40261); experiment: as above; details: MTase-Glo luminescence, SAH detection, recombinant enzyme; measured here: NNMT max response; stronger effect = lower value
# [4] = target: Phenylethanolamine N-methyltransferase (Homo sapiens) (UniProt P11086); experiment: as above; details: MTase-Glo luminescence, SAH detection, recombinant enzyme; measured here: PNMT max response; stronger effect = lower value
# [5] = target: Cytochrome P450 1A2 (Homo sapiens) (UniProt P05177); experiment: p450-cyp1a2 (AID 410); details: recombinant CYP1A2, luciferin-ME demethylation, luminescence; series mostly up to 57 µM; also: potency is read from the fitted curve at half-maximal effect
# Summary of the method: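 Human CYP1A2 (20nM) demethylated Luciferin-ME at its Km (100uM) in 100mM KPO4. After 10 min compound preincubation, NADPH regeneration ran the reaction 60 min at room temperature. Luciferin was read by luminescence, normalized to 57 uM furafylline.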
# [6] = target: Glucocorticoid receptor (Homo sapiens) (UniProt P04150); experiment: GR-EFC Redistribution (AID 451); details: CHO-K1 GR-EFC translocation, beta-gal luminescence, 2 h; also: potency is read from the fitted curve at half-maximal effect
# Summary of the method: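 CHO-K1 cells expressing nuclear EA and GR-ED fragments of b-gal; compounds titrated up to 46 uM final, 2 h at 37 C. GR nuclear translocation read as complemented b-gal luminescence after 1 h RT detection.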
# [7] = target: Mitogen-activated protein kinase 10 (Mus musculus) (UniProt Q61831); experiment: JNK3 AlphaScreen Assay (AID 530; active = well fitted curve in either direction with a large enough effect, not every such curve was filed as active;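 also: kinase came from lysate of stimulated human HepG2 cells; signal reports phosphorylation of biotinylated GST-cJun 1-79 at Ser73 with 10 µM ATP; % is scaled to controls: 0 for no effect and ±100 for the full control effect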); details: JNK3 lysate, c-Jun phosphorylation; series mostly up to 57.1 µM
# Summary of the method: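 qHTS format: compounds tested as titrations against IL-1beta/TNF-alpha-activated HepG2 lysate JNK3 with biotin-GST-cJun substrate and 10 uM ATP at room temperature. Loss of anti-phospho-cJun AlphaScreen signal indicates inhibition.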
# [8] = target: 3',5'-cyclic-AMP phosphodiesterase 4B (Homo sapiens) (UniProt Q07343); experiment: qHTS Assay for Inhibitors of PDE-IV (AID 607; active = well fitted activation curve with a large enough effect in the main read-out, with a control signal flat, not every such curve was filed as active; also: % of control where 0% means no effect); details: HEK293 ACTOne CNG channel cells, membrane potential fluorescence; series mostly up to 22.9 µM
# Summary of the method: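 HEK293 ACTOne cells with CNG channel (1000/well), endogenous PDE4; membrane potential dye, compounds up to 22.9 uM final. Fluorescence Ex 535/Em 590; RO 20-1724 (100 uM final) as reference.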
# [9] = target: Cytochrome P450 2C9 (Homo sapiens) (UniProt P11712); experiment: qHTS Assay for Inhibitors and Substrates of Cytochrome P450 2C9 (AID 883; active = well fitted curve in the direction sought with a large enough effect; an effect the other way counts as inactive or inconclusive; also: % is scaled to controls: 0 for no effect and ±100 for the full control effect; nearly all actives have a fitted effect of over 60% in size); details: recombinant CYP2C9, luciferin-H luminescence, 60 min; series mostly up to 57.1 µM
# Summary of the method: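 Human CYP2C9 (10nM) with Luciferin-H at 100uM (its KM) in 25mM KPO4; compound preincubated 10 min at 37C, then NADPH regeneration for 60 min at 37C. Luciferin read by luminescence after detection reagent; normalized to 57uM sulphaphenazole as full inhibition.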
# [10] = target: Cytochrome P450 3A4 (Homo sapiens) (UniProt P08684); experiment: qHTS Assay for Inhibitors and Substrates of Cytochrome P450 3A4 (AID 884; active = well fitted curve in the direction sought with a large enough effect; an effect the other way counts as inactive or inconclusive; also: potency is read from the fitted curve at half-maximal effect; nearly all actives have a fitted effect of over 50% in size); details: recombinant CYP3A4, Luciferin-PPXE luminescence; series mostly up to 57.1 µM
# Summary of the method: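 20 nM human CYP3A4 with 25 uM Luciferin-PPXE (at KM) in 200 mM KPO4, preincubated 10 min with compound; NADPH regeneration started a 60 min RT reaction. Luciferin detected by luminescence, normalized to 57 uM ketoconazole as full inhibition.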
# [11] = target: Cytochrome P450 3A4 (Homo sapiens) (UniProt P08684); experiment: qHTS Assay for Activators of Cytochrome P450 3A4 (AID 885; active = well fitted curve in the direction sought with a large enough effect; an effect the other way counts as inactive or inconclusive; also: nearly all actives have a fitted effect of over 65% in size); details: recombinant CYP3A4, Luciferin-PPXE luminescence, 60 min; series mostly up to 57.1 µM
# Summary of the method: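 Human CYP3A4 (20 nM) with Luciferin-PPXE at 25 uM (its KM) in 200 mM KPO4; 10 min compound preincubation, then NADPH regeneration and 60 min reaction at RT. Luciferin read by luminescence; normalized to 57 uM ketoconazole full inhibition.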
# [12] = target: Cytochrome P450 2D6 (Homo sapiens) (UniProt P10635); experiment: qHTS Assay for Inhibitors and Substrates of Cytochrome P450 2D6 (AID 891; active = well fitted curve in the direction sought with a large enough effect; an effect the other way counts as inactive or inconclusive;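 also: luciferin methyl ether substrate demethylated by CYP2D6 with NADPH regeneration; % is scaled to controls: 0 for no effect and ±100 for the full control effect; nearly all actives have a fitted effect of over 60% in size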); details: recombinant CYP2D6, luciferin-ME EGE luminescence; series mostly up to 57.1 µM
# Summary of the method: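 Human CYP2D6 (5 nM) with 30 uM Luciferin-ME EGE (at Km) in 100 mM KPO4, compound preincubated 10 min, then NADPH regeneration system for 60 min at room temperature. Luciferin read by luminescence; normalized to 1.43 uM quinidine.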
# [13] = target: Cytochrome P450 2C19 (Homo sapiens) (UniProt P33261); experiment: qHTS Assay for Inhibitors and Substrates of Cytochrome P450 2C19 (AID 899; active = well fitted curve in the direction sought with a large enough effect; an effect the other way counts as inactive or inconclusive; also: % is scaled to controls: 0 for no effect and ±100 for the full control effect; nearly all actives have a fitted effect of over 60% in size); details: recombinant CYP2C19, luciferin-H EGE luminescence; series mostly up to 57.1 µM
# Summary of the method: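 5 nM human CYP2C19 with 10uM Luciferin-H EGE (at KM) in 50mM KPO4, compound preincubated 10 min at 37C, then NADPH regeneration for 60 min at 37C. Luciferin read by luminescence after detection reagent; normalized to 57uM ketoconazole as full inhibition.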
# [14] = target: DNA dC->dU-editing enzyme APOBEC-3G (Homo sapiens) (UniProt Q9HC16); experiment: qHTS for inhibitors of Vif-A3G interactions: Validation (AID 588379; active = well fitted curve in the direction sought with a large enough effect; an effect the other way counts as inactive or inconclusive; also: 0% is about no effect); details: Vif-A3G protein interaction assay; series mostly up to 46.1 µM
# Summary of the method: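 HeLa cells stably expressing Vif and A3G-eYFP, 700 cells/well, incubated overnight at 37 deg C, then exposed to compound overnight at 37 deg C. Inhibition of Vif-mediated degradation read as increased yellow fluorescence (Ex 488/Em 500-530) by laser-scanning cytometry.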
# Nicotinamide N-methyltransferase (Homo sapiens), sequence (P40261 whole entry, looked up): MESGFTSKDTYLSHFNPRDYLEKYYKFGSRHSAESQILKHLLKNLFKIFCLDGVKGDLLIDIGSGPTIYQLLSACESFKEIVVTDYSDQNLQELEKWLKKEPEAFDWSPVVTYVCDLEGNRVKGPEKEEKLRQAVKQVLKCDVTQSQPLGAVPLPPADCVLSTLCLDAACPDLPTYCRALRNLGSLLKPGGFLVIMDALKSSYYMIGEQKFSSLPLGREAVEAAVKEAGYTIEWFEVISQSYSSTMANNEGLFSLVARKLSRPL
# Catechol O-methyltransferase (Homo sapiens), sequence (P21964 whole entry, looked up): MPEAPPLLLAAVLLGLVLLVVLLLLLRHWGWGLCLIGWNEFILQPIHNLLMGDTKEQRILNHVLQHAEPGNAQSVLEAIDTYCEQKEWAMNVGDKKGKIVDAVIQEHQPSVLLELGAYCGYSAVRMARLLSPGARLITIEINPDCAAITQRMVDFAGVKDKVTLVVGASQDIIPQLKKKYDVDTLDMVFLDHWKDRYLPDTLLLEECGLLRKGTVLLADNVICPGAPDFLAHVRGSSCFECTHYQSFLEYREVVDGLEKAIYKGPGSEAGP
# Phenylethanolamine N-methyltransferase (Homo sapiens), sequence (P11086 whole entry, looked up): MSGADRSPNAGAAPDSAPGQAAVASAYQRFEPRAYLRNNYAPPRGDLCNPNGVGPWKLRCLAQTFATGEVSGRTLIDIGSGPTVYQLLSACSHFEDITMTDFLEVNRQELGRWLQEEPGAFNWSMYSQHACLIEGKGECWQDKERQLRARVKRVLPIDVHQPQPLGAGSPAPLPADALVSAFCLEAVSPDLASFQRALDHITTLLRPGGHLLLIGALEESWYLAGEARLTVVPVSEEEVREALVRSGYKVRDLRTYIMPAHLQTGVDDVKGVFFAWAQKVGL
# Cytochrome P450 3A4 (Homo sapiens), sequence (P08684 whole entry, looked up): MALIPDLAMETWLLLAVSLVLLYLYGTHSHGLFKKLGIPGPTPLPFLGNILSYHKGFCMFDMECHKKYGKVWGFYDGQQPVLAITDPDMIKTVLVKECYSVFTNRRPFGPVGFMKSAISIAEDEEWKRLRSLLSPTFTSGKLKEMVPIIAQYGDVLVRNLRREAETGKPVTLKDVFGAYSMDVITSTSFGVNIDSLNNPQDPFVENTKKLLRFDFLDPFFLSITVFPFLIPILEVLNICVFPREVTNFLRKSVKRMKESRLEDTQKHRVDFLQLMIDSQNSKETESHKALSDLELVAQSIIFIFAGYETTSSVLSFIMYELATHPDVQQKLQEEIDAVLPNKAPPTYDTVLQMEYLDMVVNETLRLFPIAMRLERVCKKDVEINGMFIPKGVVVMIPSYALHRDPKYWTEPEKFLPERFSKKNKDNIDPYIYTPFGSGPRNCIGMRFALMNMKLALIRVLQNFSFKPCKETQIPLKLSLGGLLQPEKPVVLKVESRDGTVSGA
# 3',5'-cyclic-AMP phosphodiesterase 4B (Homo sapiens), sequence (Q07343 whole entry, looked up): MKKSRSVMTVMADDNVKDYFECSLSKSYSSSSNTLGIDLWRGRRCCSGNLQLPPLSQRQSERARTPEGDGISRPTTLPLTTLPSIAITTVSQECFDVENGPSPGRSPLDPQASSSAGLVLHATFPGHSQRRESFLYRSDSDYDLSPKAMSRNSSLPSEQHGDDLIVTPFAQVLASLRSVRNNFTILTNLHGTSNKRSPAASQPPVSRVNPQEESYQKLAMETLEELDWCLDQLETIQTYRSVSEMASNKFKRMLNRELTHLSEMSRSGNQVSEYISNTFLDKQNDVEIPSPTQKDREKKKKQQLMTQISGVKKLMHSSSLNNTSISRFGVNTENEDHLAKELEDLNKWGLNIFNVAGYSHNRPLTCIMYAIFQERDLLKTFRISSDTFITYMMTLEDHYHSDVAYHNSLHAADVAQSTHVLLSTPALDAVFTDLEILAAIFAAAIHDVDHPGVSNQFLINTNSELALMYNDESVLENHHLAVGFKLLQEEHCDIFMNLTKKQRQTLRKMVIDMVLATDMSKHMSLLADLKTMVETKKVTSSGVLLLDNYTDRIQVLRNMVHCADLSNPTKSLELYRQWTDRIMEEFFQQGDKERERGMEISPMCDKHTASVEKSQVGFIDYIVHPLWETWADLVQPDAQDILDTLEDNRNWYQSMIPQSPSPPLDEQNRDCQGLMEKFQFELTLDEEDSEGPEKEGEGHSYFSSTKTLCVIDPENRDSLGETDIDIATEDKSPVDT
# Cytochrome P450 2C9 (Homo sapiens), sequence (P11712 whole entry, looked up): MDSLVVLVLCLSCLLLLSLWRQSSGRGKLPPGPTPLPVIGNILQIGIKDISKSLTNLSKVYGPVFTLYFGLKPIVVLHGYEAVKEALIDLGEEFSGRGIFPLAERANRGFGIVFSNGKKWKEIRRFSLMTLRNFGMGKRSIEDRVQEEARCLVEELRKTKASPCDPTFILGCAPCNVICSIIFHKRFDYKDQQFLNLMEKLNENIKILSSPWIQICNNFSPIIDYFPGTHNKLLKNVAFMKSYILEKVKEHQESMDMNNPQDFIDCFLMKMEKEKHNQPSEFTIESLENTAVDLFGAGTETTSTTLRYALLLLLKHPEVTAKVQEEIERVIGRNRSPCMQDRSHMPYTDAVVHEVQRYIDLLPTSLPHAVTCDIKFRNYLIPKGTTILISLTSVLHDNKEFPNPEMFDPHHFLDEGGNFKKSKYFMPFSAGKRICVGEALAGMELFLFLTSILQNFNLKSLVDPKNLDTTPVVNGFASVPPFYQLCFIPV
# DNA dC->dU-editing enzyme APOBEC-3G (Homo sapiens), sequence (Q9HC16 whole entry, looked up): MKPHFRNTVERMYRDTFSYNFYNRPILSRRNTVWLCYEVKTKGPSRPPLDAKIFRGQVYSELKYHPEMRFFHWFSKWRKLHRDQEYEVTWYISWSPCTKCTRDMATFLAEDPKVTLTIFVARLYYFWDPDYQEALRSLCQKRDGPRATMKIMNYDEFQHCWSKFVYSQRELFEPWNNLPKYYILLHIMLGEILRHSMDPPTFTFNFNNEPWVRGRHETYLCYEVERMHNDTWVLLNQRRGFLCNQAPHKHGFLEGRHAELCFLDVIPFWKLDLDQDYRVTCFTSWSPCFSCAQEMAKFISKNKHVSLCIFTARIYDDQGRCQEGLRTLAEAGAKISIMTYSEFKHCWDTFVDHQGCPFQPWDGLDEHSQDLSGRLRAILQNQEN
# Cytochrome P450 2C19 (Homo sapiens), sequence (P33261 whole entry, looked up): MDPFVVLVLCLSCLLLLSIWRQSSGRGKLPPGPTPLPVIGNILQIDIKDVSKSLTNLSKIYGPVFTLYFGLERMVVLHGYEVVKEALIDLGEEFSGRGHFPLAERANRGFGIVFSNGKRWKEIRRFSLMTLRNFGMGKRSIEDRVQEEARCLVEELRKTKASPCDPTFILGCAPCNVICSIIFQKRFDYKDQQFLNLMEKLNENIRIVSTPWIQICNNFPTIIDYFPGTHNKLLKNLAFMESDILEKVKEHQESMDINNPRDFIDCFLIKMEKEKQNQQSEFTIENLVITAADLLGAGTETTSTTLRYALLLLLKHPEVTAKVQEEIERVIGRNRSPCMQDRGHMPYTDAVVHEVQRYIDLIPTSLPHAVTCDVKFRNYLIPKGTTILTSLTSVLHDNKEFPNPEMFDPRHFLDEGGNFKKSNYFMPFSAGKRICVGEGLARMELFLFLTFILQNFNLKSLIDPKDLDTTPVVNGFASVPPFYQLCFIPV
# Cytochrome P450 1A2 (Homo sapiens), sequence (P05177 whole entry, looked up): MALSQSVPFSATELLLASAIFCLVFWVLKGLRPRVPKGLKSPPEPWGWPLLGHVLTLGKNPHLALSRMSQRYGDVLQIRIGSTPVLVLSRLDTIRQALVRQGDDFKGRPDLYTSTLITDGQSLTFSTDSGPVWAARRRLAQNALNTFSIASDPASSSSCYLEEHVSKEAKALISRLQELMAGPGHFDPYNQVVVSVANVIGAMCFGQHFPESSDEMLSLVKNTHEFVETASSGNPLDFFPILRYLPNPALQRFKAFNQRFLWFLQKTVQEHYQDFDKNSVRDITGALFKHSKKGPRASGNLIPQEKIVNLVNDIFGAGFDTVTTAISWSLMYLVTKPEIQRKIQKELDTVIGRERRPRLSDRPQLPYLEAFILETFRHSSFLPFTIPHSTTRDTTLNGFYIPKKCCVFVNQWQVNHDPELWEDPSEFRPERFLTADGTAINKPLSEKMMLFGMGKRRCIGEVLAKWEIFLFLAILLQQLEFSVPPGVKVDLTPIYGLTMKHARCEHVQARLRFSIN
# Cytochrome P450 2D6 (Homo sapiens), sequence (P10635 whole entry, looked up): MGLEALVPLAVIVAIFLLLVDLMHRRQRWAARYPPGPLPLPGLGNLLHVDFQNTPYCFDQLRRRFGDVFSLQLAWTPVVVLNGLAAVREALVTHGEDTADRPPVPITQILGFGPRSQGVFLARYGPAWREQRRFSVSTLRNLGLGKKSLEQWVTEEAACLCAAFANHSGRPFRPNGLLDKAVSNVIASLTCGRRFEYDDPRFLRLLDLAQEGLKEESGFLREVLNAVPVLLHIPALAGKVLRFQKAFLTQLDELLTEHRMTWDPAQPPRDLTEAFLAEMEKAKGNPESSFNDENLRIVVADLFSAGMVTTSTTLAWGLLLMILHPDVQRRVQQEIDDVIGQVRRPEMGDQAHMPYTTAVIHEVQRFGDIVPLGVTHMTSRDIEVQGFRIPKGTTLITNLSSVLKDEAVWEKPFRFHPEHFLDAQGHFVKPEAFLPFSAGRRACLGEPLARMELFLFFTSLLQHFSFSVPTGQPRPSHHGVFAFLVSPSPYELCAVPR
compound,measurement,setting,value
CC(=O)NC1CC2(CCN(Cc3ccc(O)cc3)CC2)c2ccccc21 (stereo not drawn),activity,[1],6.67%
same,"activity change, negative = inhibition",[2],7.28% [at 85.7 µM]
same,activity,[3],12.2%
same,activity,[4],5.3%
Cc1ccc2nc(CN(C)C(=O)C3CCC(=O)N(C4CCCCCC4)C3)[nH]c2c1 (stereo not drawn),activity,[1],-3.1%
same,"activity change, negative = inhibition",[2],-4.65%
same,activity,[3],-9.1%
same,activity,[4],-9.49%
CCN(CC)CCNC(=O)CCCc1nnc2n3nc(-c4ccccc4)nc3c3ccccc3n12,activity,[1],-2.75%
same,"activity change, negative = inhibition",[2],0.717%
same,activity,[3],-0.56%
same,activity,[4],-1.77%
Cc1ccc(Cn2c(=O)c3ccccc3n3c(-c4cccc(C)c4)nnc23)cc1,activity,[1],-4.65%
same,"activity change, negative = inhibition",[2],2.78%
same,activity,[3],-4.69%
same,activity,[4],-4.19%
Cc1cc2c(cc3n2CC(C)(C(=O)NC2CCCCCCC2)N(Cc2ccco2)C3=O)o1 (stereo not drawn),activity,[1],-1.76%
same,"activity change, negative = inhibition",[2],0%
same,activity,[3],-37.5%
same,activity,[4],-6.55%
COc1ccc(-c2oc3ccc(C)cc3c(=O)c2O)cc1OC,Potency,[5],0.251 µM (active)
same,Potency,[6],> 46 µM (inactive)
same,Potency,[7],inactive
same,Potency,[8],inactive
same,Potency,[9],inactive
same,Potency,[10],3.98 µM (active)
same,outcome,[11],inactive
same,Potency,[12],inactive
same,Potency,[13],inactive
same,outcome,[14],inactive
same,activity,[1],-1%
same,"activity change, negative = inhibition",[2],0%
same,activity,[3],1.6%
same,activity,[4],4.32%
COCCCN1C(=O)c2cc3c(OC)ccc(OC)c3n2CC1(C)C(=O)NC1CCCCC1 (stereo not drawn),activity,[1],-9.18%
same,"activity change, negative = inhibition",[2],-5.66%
same,activity,[3],-20.2%
same,activity,[4],-10%
O=C(CCc1nnc2n(CCc3ccccc3)c(=O)c3ccccc3n12)N1CCN(C2CCCCC2)CC1,activity,[1],0%
same,"activity change, negative = inhibition",[2],0%
same,activity,[3],-47.4%
same,activity,[4],0.426%
CCCC1c2cccn2CCN1C(=O)NC1(CC(=O)OCC)CCCCC1 (stereo not drawn),activity,[1],-3.29%
same,"activity change, negative = inhibition",[2],-0.613%
same,activity,[3],-5.96%
same,activity,[4],-9.82%
CC1(C(=O)NC2CCCCC2)Cn2c(c(-n3cccc3)c3ccccc32)C(=O)N1Cc1ccccn1 (stereo not drawn),activity,[1],0%
same,"activity change, negative = inhibition",[2],0%
same,activity,[3],-45.4%
same,activity,[4],2.72%
Cc1ccc(C2Nc3c(ccc(C(=O)O)c3C)C3C=CCC32)cc1 (stereo not drawn),activity,[1],-3.41%
same,Potency,[2],inactive
same,activity,[3],-1.48%
same,activity,[4],-1.34%
CCN(CCc1nc2ccc(C)cc2[nH]1)C(=O)c1ccccc1C1CCNC1 (stereo not drawn),activity,[1],6.01%
same,"activity change, negative = inhibition",[2],8.24%
same,activity,[3],7.78%
same,activity,[4],8.18%
